In PubChem BioAssay AID488969 (Vanderbilt High Throughput Screening Facility, 2010):
In all, about 110,000 compounds were measured (“z-score”: median about -0.1, highest 2% from about 2 on). For the sample, the highest values were picked, then their nearest neighbours and some compounds at random. Activity calls are given as the source filed them.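 Rule for the calls: active = z-score in the third read window above 3 or below -3; inactive = the rest.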

What follows are compounds tested against Metabotropic glutamate receptor 8 (Rattus norvegicus) (UniProt P70579) (assay: mGluR8 Gi/Go-coupled signaling modulation – cell-based, rat, thallium flux, HTS, primary screen (AID 488969)). Details: HEK293 rat mGluR8, GIRK (G protein-gated inwardly rectifying potassium channel) thallium flux, FluoZin2; at 10 µM; stronger effect = higher value; submaximal glutamate (EC20) added with thallium.
Sequence of Metabotropic glutamate receptor 8 (Rattus norvegicus) (P70579 whole entry, looked up): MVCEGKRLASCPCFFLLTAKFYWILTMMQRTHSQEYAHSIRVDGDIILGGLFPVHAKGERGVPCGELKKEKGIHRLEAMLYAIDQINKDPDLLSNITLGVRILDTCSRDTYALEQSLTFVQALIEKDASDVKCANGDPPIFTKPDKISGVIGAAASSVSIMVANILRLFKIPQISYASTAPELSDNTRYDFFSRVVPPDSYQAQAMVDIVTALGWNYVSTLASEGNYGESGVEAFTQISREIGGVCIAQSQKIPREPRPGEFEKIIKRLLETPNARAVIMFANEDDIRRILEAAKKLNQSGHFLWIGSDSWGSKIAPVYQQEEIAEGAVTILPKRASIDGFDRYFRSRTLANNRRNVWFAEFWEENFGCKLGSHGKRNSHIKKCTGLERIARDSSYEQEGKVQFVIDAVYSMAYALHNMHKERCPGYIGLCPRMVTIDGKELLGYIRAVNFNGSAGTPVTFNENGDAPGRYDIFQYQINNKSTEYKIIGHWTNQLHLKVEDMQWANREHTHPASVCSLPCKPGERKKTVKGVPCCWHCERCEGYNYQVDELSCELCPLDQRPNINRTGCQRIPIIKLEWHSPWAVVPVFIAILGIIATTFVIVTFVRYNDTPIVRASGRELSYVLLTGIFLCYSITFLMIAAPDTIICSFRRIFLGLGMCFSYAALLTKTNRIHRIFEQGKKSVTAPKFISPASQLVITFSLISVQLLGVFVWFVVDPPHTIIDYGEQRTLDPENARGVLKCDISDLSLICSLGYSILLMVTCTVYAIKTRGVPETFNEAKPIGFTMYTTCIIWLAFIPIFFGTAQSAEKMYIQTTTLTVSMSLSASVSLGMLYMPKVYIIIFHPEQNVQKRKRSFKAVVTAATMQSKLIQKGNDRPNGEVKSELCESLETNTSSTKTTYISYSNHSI

Row | Structure (SMILES) | z-score
1 | Cc1ccc(C(=O)N/C(=C/c2cccc([N+](=O)[O-])c2)C(=O)NC(C)C)cc1 | -0.0623
2 | CSc1ccccc1NC(=O)c1ccoc1C | -0.082
3 | S=c1[nH]nc(-c2ccncc2)n1/N=C/c1ccccc1 | -0.00784
4 | N=c1ncn(CC(O)CO)c2nc(N3CCOCC3)[nH]c12 (stereo not drawn) | -0.0516
5 | O=C(NCc1cccnc1)c1ccc2c(=O)n(CCCN3CCCC3=O)c(=S)[nH]c2c1 | -0.116
6 | CCC(C)NC(=O)CCc1c(C)nc2nc(-c3cc(OC)cc(OC)c3)nn2c1C (stereo not drawn) | -0.148
7 | COc1cc(CNCCc2c[nH]c3ccccc23)ccc1OCc1ccccc1F | 0.911
8 | CCOC(=O)c1cc(NC(=O)c2ccoc2C)cc(C(=O)OCC)c1 | -2.39
9 | Cc1cc(C(=O)COc2ncnc3sccc23)c(C)n1C1CC1 | -0.349
10 | CCCn1nnc(NC(=O)c2sc3ccccc3c2Cl)n1 | 0.0281
11 | COc1ccc(-n2c(N)c(C(=O)NCc3cccnc3)sc2=S)cc1 | 0.463
12 | Cc1ccc(NC(=O)C(NC2CCCc3ccccc32)c2ccccc2)cc1Cl (stereo not drawn) | -0.174
13 | COc1cccc(C(=O)NC(=S)N2CCN(c3ccc(C(F)(F)F)cc3[N+](=O)[O-])CC2)c1 | 4.68 (active)
14 | CC(=O)c1c(C)nc2ccccc2c1N | 0.205
15 | CC1CC(C)CN(CCCNC(=O)Cn2ncc3c(=O)oc4ccccc4c32)C1 (stereo not drawn) | -0.462
16 | CCCC(=O)NC(=S)Nc1ccccc1C(F)(F)F | 0.25
17 | O=S(=O)(Cc1ccccc1Cl)Nc1ccccn1 | 1.91
18 | O=C(CSc1nnc(-c2cccc(Cl)c2)o1)Nc1ccc2c(c1)OCCO2 | -0.0175
19 | CCOCCCNC(=O)CCCOc1ccccc1 | 0.0157
20 | CC1CC(C)CN(C(=S)Nc2ccc(OC(F)F)cc2)C1 (stereo not drawn) | -0.115
21 | CCOC(=O)c1c(C)[nH]c(C(=O)OCCOc2ccccc2C)c1C | -0.0787
22 | Cn1c(SCC(=O)NNC(=O)Cc2ccccc2)nnc1-c1ccc(Cl)cc1 | -0.126
23 | CC(Sc1ncnc2ccccc12)C(=O)Nc1ccc2c(c1)OCCO2 (stereo not drawn) | -0.25

Row | Structure (SMILES) | z-score
24 | Cc1nnc(NC(=O)Cc2cccs2)s1 | 2.4
25 | CCC(C)(C(=O)NC1CCCCC1)N(C(=O)c1ccccn1)c1ccc(C)cc1 (stereo not drawn) | -0.103
26 | NS(=O)(=O)c1ccc(CCNC(=O)CSc2ccccc2)cc1 | 0.222
27 | Cc1c(Cl)cccc1-n1ccnc1SCC(=O)O | -0.317
28 | COc1ccc(Nc2nc(N)nc(CSc3nnc(C)s3)n2)cc1 | 2.42
29 | CC(C)n1nc(C(=O)OCC(=O)c2c[nH]c3ccccc23)c2ccccc2c1=O | -2.75
30 | COc1ccc(OC)c(NC(=O)Cn2c(CCC(=O)O)ccc2-c2cccs2)c1 | -0.116
31 | Cn1c(SCCOc2cccc(Cl)c2)nnc1-c1ccncc1 | -0.17
32 | O=C(Nc1ncc2c(n1)-c1ccccc1CC2)c1cccc(Cl)c1 | -0.891
33 | CCCCC(=O)Nc1ccc(C(=O)NNC(=O)c2cccs2)cc1 | -0.305
34 | CCn1c(SCC(=O)c2cc(C)n(C)c2C)nnc1-c1ccccc1 | 0.0656
35 | Cc1cccc(C)c1OCC(=O)Nc1oc(-c2ccccc2)c(-c2ccccc2)c1C#N | -0.376
36 | Cc1sc2ncnc(SC(C)C(=O)N3c4ccccc4Sc4ccccc43)c2c1C (stereo not drawn) | 2.19
37 | CN(C)CCCOc1ccc(C(C)(C)c2ccccc2)cc1 | 3.07 (active)
38 | CCOC(=O)c1c(NC(=S)NCCc2ccccc2)sc2c1CC(C(C)C)OC2 (stereo not drawn) | 3.42 (active)
39 | Cc1ccc(O)c(C(=O)c2cnc3c(c2)COc2ccccc2-3)c1 | -0.0344
40 | CCOC(=O)Cc1csc(NC(=S)NC(=O)c2ccccc2)n1 | 10.6 (active)
41 | Cc1c(Cl)cccc1NC(=O)CNc1cccc(S(=O)(=O)N(C)C)c1 | -0.138
42 | O=C1N/C(=C\c2ccc(N3CCOCC3)c(F)c2)C(=O)N1Cc1ccccc1 | -0.434
43 | Cc1ccc(Nc2c(-c3ccc(C)o3)nc3cnccn23)cc1 | 2.11
44 | CCCCn1c(CN(C)Cc2ccccc2)nc2c1c(=O)n(C)c(=O)n2C | 0.165
45 | Cc1ccnc(NC(=S)NC(=O)c2ccco2)c1 | 2
46 | Cc1ccc2c(c1)nc(NCCO)n2C | -0.14

Row | Structure (SMILES) | z-score
47 | CCC1(C)Cc2c(sc3c2c(=O)n(C)c2nnc(SCc4ccc5c(c4)OCO5)n32)CO1 (stereo not drawn) | 3.12 (active)
48 | N#CC(c1ccccc1)c1ccc2c(C(F)(F)F)cc(C(F)(F)F)nc2n1 (stereo not drawn) | 0.135
49 | O=C(CNC(=O)c1ccccc1F)NCCOc1ccccc1Cl | -0.065
50 | CCOC(=O)C(NC(=O)NCc1ccc(OC)cc1)(OCC)C(F)(F)F (stereo not drawn) | -0.306
51 | CN1CCN(/C(=N\S(=O)(=O)c2ccc(F)cc2)c2ccccc2)CC1 | -0.0184
52 | CCOC(=O)C1=C(c2ccccc2)OC(N)=C(C#N)C1C1CCCCC1 (stereo not drawn) | -0.435
53 | O=C(NC(=S)Nc1ccccc1N1CCOCC1)c1ccc(-c2cc(Cl)ccc2Cl)o1 | 0.0698
54 | CCC/C(=N/NC(=O)c1csc(C)c1C)c1ccc(Cl)s1 | 5.92 (active)
55 | Nc1nc(-c2cccnc2)nn1C(=O)c1ccco1 | 0.31
56 | Cc1ccc(NC(=O)CSc2nnc(CCNC(=O)OC(C)(C)C)o2)c(C)c1 | 2.11
57 | CC(C)C(=O)Nc1cccc(NC(=O)c2ccc(Cl)cc2Cl)c1 | -0.304
58 | CN(C)S(=O)(=O)c1cccc(NC(=S)NN=C(Cc2ccccc2)Cc2ccccc2)c1 | 0.673
59 | COc1cc2nc(-c3cccs3)oc(=O)c2cc1OC | -0.693
60 | Cc1ccc(NC(=O)CCC(=O)NNC(=O)COc2ccccc2)c(C)c1 | -0.385
61 | Cc1cccc(/C=c2\s/c(=C\C(=O)C(C)(C)C)[nH]c2=O)c1 | 9.35 (active)
62 | O=C(c1ccc(CS(=O)(=O)c2ccccc2)o1)N1CCN(c2ncccn2)CC1 | -0.184
63 | Cc1ccc(Nc2nc(Oc3ccc(=O)[nH]n3)nc(N(C)C)n2)cc1 | -0.00557
64 | O=C(NCc1cccnc1)c1ccccc1[N+](=O)[O-] | -0.0931
65 | C=C(C)C1CC=C(C)/C(=N/NC(=S)Nc2ccccc2)C1 (stereo not drawn) | 2.35
66 | O=C(Nc1cc(C(F)(F)F)ccc1N1CCCC1)c1cccnc1 | 0.0707
67 | Cc1n[nH]c(C)c1SCC(=O)Nc1ccc(F)cc1 | 0.159
68 | COc1cccc(NC(=O)C2CCN(Cc3cnn(-c4ccccc4)c3-n3cccc3)CC2)c1 | -0.463
69 | O=C(N/N=C/c1ccco1)c1ccncc1 | 0.0764

Row | Structure (SMILES) | z-score
70 | COc1ccc(N(CC(=O)N2c3ccccc3CC2C)S(=O)(=O)c2c(C)nn(C)c2C)cc1 (stereo not drawn) | -0.0129
71 | Cc1cccc(C)c1NC1=NC(=S)N(c2ccccc2)C12CCOC(C)(C)C2 (stereo not drawn) | 0.847
72 | CCC(=O)Nc1ccc2c(c1)ncn2-c1ccc(OC)cc1 | 2.82
73 | COc1ccc(Cl)cc1C(=O)CSc1nnnn1C1CCCCC1 | -0.333
74 | CCNC(=S)NNC(=O)c1csc2c1CCCC2 | -0.209
75 | CC(C)(C)NC(=O)C(c1ccncc1)N(C(=O)Cn1nnc(-c2cccs2)n1)C1CCCCC1 (stereo not drawn) | -0.081
76 | CCCOc1ccc(C(=O)NC(=S)Nc2nc(C)c(C(=O)N(C)C)s2)cc1 | 0.54
77 | S=c1nc(C2CC2)[nH]c2ccccc12 | 9.36 (active)
78 | C=CCN(CC=C)S(=O)(=O)c1ccc(NC(=S)NC(=O)/C=C/c2ccc(C)cc2)cc1 | -0.0815
79 | Cc1ccccc1C(=O)NC(=S)Nc1sc2c(c1C#N)CCC(C)C2 (stereo not drawn) | 1.82
80 | Cc1nn(Cc2ccc(Br)cc2)c(C)c1NC(=O)c1nn(C)cc1Cl | -0.296
81 | Cc1csc(NC(=O)CSc2nnc(CCNC(=O)c3cccs3)n2C)n1 | -0.0983
82 | Cc1ccc(NS(=O)(=O)c2cccc(C(=O)N/N=C/c3c(C)nn(-c4ccccc4)c3N3CCCC3)c2)c(C)c1 | -0.38
83 | CC(C)(C)c1ccc(C(=O)NC(=S)Nc2nc3c(s2)CCCC3)cc1 | 1.95
84 | Fc1ccccc1CNC(=S)Nc1ccc(Cl)cc1 | 2.23
85 | COc1ccc(OC)c(N=c2oc3cc(O)ccc3cc2C(N)=O)c1 | 1.99
86 | Cc1cc(C)[n+]2n1C(=O)C(c1ccccc1)=C2[O-] | 2.57
87 | CCC/C=N/NC(=O)c1[nH]c2c([N+](=O)[O-])cccc2c1C | 2.02
88 | CCN(CC)CC(=O)Nc1ccc2c(c1)N(C(=O)CN(CC)CC)c1ccccc1CC2 | -0.342
89 | CCC(=O)Nc1ccc(-c2csc(NNC(C)=O)n2)cc1 | -0.182
90 | Cc1cccc(Oc2ncc(-c3ccc(Cl)cc3)cn2)c1 | 0.0612
91 | O=C1Nc2ccccc2/C1=C\c1cccn1-c1ccc(OC(F)(F)F)cc1 | 2.45
92 | COc1cc(CCN2C(=O)c3cccc4cccc(c34)C2=O)c(S(=O)(=O)N2CCCCCC2)cc1OC | -0.297

Row | Structure (SMILES) | z-score
93 | Cn1cc([N+](=O)[O-])c(C(=O)N/N=C/c2ccccc2)n1 | -0.138
94 | CC(=O)c1c(C(C)=O)c(C)n(CCCCn2c(C)c(C(C)=O)c(C(C)=O)c2C)c1C | -0.0757
95 | COc1ccc(-c2nc3c(c(=O)n(C)c(=O)n3C)n2CC2CC(c3ccccc3)=NO2)cc1OC (stereo not drawn) | 2.08
96 | NC(=O)C1CCCN(C(=O)Nc2cccc3ccccc23)C1 (stereo not drawn) | 0.107
97 | C=CCNC(=O)c1cc(Cl)ccc1Cl | 0.018
98 | CC1CCN(C(=O)Cn2c(=O)n(Cc3ccc4c(c3)OCO4)c(=O)c3ccccc32)CC1 | -1.65
99 | COc1cc(S(=O)(=O)N2CCOCC2)ccc1NC(=O)COC(=O)CC12CC3CC(CC(C3)C1)C2 | 0.016
100 | CC(=O)c1ccc(OCC(O)CN2C(C)(C)CC(O)CC2(C)C)cc1 (stereo not drawn) | -0.153
101 | CC(C)(C)OC(=O)NCCc1nnc(SCC(N)=O)o1 | -0.0953
102 | CC(C)COn1c(=S)[nH]c2ccccc2c1=O | 3.03 (active)
103 | CCOc1ccc2cc(C(=O)c3ccccc3)c(=O)oc2c1 | -0.201
104 | Cc1ccc(-n2c(N)c(C(=O)NCc3cccnc3)sc2=S)cc1 | 0.285
105 | Cc1ccc(/C=C/C(=O)c2ccc(C)cc2)cc1 | 0.025
106 | CCCCCC(=O)Nc1c(-c2ccc(OC)cc2)c(=O)c2ccccc2n1C | 0.109
107 | COCCCNC(=S)N1CCN(C(=O)c2ccco2)CC1 | -0.034
108 | CCN(CC(=O)Nc1cccc(OC)c1)c1ncnc2sc(C)c(C)c12 | -0.125
109 | O=C(NCc1nc2ccccc2[nH]1)c1ccc(Cl)c(S(=O)(=O)N2CCCC2)c1 | -0.297
110 | COc1ccc(C(=O)/C=C/c2cn(CC(O)CN3CCOCC3)c3ccccc23)cc1 (stereo not drawn) | -0.177
111 | CC(C)(C)c1ccc(OCC(=O)NNC(=O)CCc2ccccc2)cc1 | 0.639
112 | CC(/C=N/n1c(-c2ccco2)n[nH]c1=S)=C\c1ccco1 | 0.1
113 | CC(=O)Nc1nnc(C)s1 | 3.66 (active)
